The nature of test [1]: NCI Yeast Anticancer Drug Screen. Data for the rad50 strain (AID 155).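 Note: 0% = growth of vehicle-only cultures of the same strain.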 The settings on record: S. cerevisiae rad50 strain growth inhibition, hits give high values. A digest of the protocol: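 A DNA repair-deficient yeast mutant serves as the test organism; compound-induced growth inhibition is calculated against vehicle-treated cells.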
The nature of test [2]: NCI Yeast Anticancer Drug Screen. Data for the mec2-1 strain (AID 157). Particulars: S. cerevisiae mec2-1 strain, hits give high values. A digest of the protocol:
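Each compound was tested on mec2-1 yeast, a strain altered in DNA damage repair or cell cycle control. Growth inhibition is reported relative to vehicle.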

A short description of test [3]: NCI Yeast Anticancer Drug Screen. Data for the sgs1 mgt1 strain (AID 161).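 Note: 0% = growth of cultures given vehicle only.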 Particulars: S. cerevisiae sgs1 mgt1 strain, hits give high values. A digest of the protocol:
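Test agents were incubated with a DNA-repair-mutant yeast strain. Growth was then read and compared against vehicle-treated controls.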

A short description of test [4]: NCI Yeast Anticancer Drug Screen. Data for the cln2 rad14 strain (AID 165).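 Note: 0% = growth equal to vehicle treated cultures.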 The settings on record: S. cerevisiae cln2 rad14 strain, hits give high values. An outline of the steps: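 Test compounds were added to cln2 rad14 yeast cultures; inhibition of growth was then determined by comparison with vehicle treatment.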
A short description of test [5]: NCI Yeast Anticancer Drug Screen. Data for the bub3 strain (AID 167). Particulars: S. cerevisiae bub3 mutant strain, hits give high values. An outline of the steps:
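Inhibition values come from growth of compound-treated mutant yeast normalised to vehicle-treated controls.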

The nature of test [6]: NCI Yeast Anticancer Drug Screen. Data for the mlh1 rad18 strain (AID 175). Particulars: S. cerevisiae mlh1 rad18 strain growth inhibition, hits give high values. An outline of the steps:
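Inhibition values reflect reduced growth of mutant yeast versus vehicle-treated controls following compound exposure; the mutations affect DNA damage repair.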

Setting [7] is: at 5.0 µM (retest, dose inferred, filed as 0.5).
Setting [8] is: at 50.0 µM (retest, dose inferred, filed as 5.0).

This is part of a sample that, as a whole, favours compounds with a hit. Of some 79,000 tested, about 15% had one in any assay. Unmarked numbers belong to inactive results. Active and inactive are the calls of the source. Cut-off read from the data, not from the text of the source: active = growth inhibition above about 70%; inactive = the rest.

Results on ten compounds are retold here after PubChem BioAssay (NCI).

With `CSC(=S)n1nc(-c2ccccc2)c(N=Nc2ccc(Br)cc2)c1-c1ccccc1`, the growth inhibition in test [1] (setting [7]) is 6%; in test [1] (setting [8]), 14%; in test [1] (at 50.0 µM), 41%; in test [2] (setting [7]), 9%; in test [2] (setting [8]), 25%; in test [2] (at 50.0 µM), 23.9%. In addition, the growth inhibition in test [3] (setting [7]) was 5%; in test [3] (setting [8]), 25%; in test [3] (at 50.0 µM), 6.15%; in test [4] (setting [7]), 10%; in test [4] (setting [8]), 4%; in test [4] (at 50.0 µM), 49.9%. Moreover, the growth inhibition in test [5] (setting [7]) is 13%; in test [5] (setting [8]), 34%; in test [5] (at 50.0 µM), 0.05%; in test [6] (setting [7]), 5%; in test [6] (setting [8]) it was 19%; in test [6] (at 50.0 µM), -10.2%.

For `Nc1nnc(Cc2ccc(Br)cc2)o1`, the growth inhibition is -8% in test [1] (setting [7]); 0% in test [1] (setting [8]); 21.3% in test [1] (at 50.0 µM); 1% in test [2] (setting [7]); -6% in test [2] (setting [8]); 13.9% in test [2] (at 50.0 µM). Further, the growth inhibition in test [3] (setting [7]) was -3%; in test [3] (setting [8]) it was 12%; in test [3] (at 50.0 µM) it was 24.3%; in test [4] (setting [7]), 10%; in test [4] (setting [8]) it was -2%; in test [4] (at 50.0 µM), 71.5% (active). Further, the growth inhibition in test [5] (setting [7]) is 4%; in test [5] (setting [8]), 6%; in test [5] (at 50.0 µM), -13.8%; in test [6] (setting [7]), -12%; in test [6] (setting [8]), 4%; in test [6] (at 50.0 µM), 58.3%.

For the compound `C=C(C)COc1cc(NC(=S)OC(C)C)ccc1Cl`, the growth inhibition in test [1] (setting [7]) was 16%; in test [1] (setting [8]), 90% (active); in test [1] (at 50.0 µM), 51.8%; in test [2] (setting [7]), 16%; in test [2] (setting [8]), 93% (active); in test [2] (at 50.0 µM), 83.8% (active). In addition, the growth inhibition in test [3] (setting [7]) was 8%; in test [3] (setting [8]), 88% (active); in test [3] (at 50.0 µM) it was 90.1% (active); in test [4] (setting [7]) it was 6%; in test [4] (setting [8]) it was 86% (active); in test [4] (at 50.0 µM) it was 88.2% (active). For the same compound, the growth inhibition in test [5] (setting [7]) was 20%; in test [5] (setting [8]), 93% (active); in test [5] (at 50.0 µM), 88.3% (active); in test [6] (setting [7]), 12%; in test [6] (setting [8]), 92% (active); in test [6] (at 50.0 µM), 83.6% (active).

As to `Oc1cccc2ccncc12`, the growth inhibition in test [1] (setting [7]) was 7%; in test [1] (setting [8]), 9%; in test [1] (at 50.0 µM) it was 29.3%; in test [2] (setting [7]), -14%; in test [2] (setting [8]) it was 14%; in test [2] (at 50.0 µM) it was 20.4%. Also, the growth inhibition in test [3] (setting [7]) was 3%; in test [3] (setting [8]), 16%; in test [3] (at 50.0 µM) it was 22.1%; in test [4] (setting [7]), 13%; in test [4] (setting [8]), 29%; in test [4] (at 50.0 µM) it was 9.05%. In addition, the growth inhibition in test [5] (setting [7]) is 2%; in test [5] (setting [8]) it was 14%; in test [5] (at 50.0 µM), 21.1%; in test [6] (setting [7]) it was 2%; in test [6] (setting [8]), 43%; in test [6] (at 50.0 µM), 58.4%.

Turning to `CSc1cc2c(cc1N)Cc1cc(F)ccc1-2`, the growth inhibition in test [1] (setting [7]) is 4%; in test [1] (setting [8]), 73% (active); in test [1] (at 50.0 µM), 98.3% (active); in test [2] (setting [7]), -1%; in test [2] (setting [8]) it was 78% (active); in test [2] (at 50.0 µM), 98.2% (active). For the same compound, the growth inhibition in test [3] (setting [7]) was 0%; in test [3] (setting [8]) it was 85% (active); in test [3] (at 50.0 µM), 98.5% (active); in test [4] (setting [7]) it was -10%; in test [4] (setting [8]), 93% (active); in test [4] (at 50.0 µM), 97.2% (active). In addition, the growth inhibition was -3% in test [5] (setting [7]); 84% (active) in test [5] (setting [8]); 98% (active) in test [5] (at 50.0 µM); -2% in test [6] (setting [7]); 82% (active) in test [6] (setting [8]); 98.5% (active) in test [6] (at 50.0 µM).

Turning to `Cc1ccc(NC2=CC(=O)C(NO)c3ccccc32)cc1` (stereo not given), the growth inhibition in test [1] (setting [7]) was 14%; in test [1] (setting [8]) it was 66%; in test [1] (at 50.0 µM), 38.6%; in test [2] (setting [7]), 19%; in test [2] (setting [8]), 66%; in test [2] (at 50.0 µM), 20.6%. Further, the growth inhibition was 16% in test [3] (setting [7]); 68% in test [3] (setting [8]); 35.6% in test [3] (at 50.0 µM); 10% in test [4] (setting [7]); 40% in test [4] (setting [8]); 44.5% in test [4] (at 50.0 µM). For the same compound, the growth inhibition in test [5] (setting [7]) was 21%; in test [5] (setting [8]), 83% (active); in test [5] (at 50.0 µM), 21.9%; in test [6] (setting [7]), 13%; in test [6] (setting [8]) it was 79% (active); in test [6] (at 50.0 µM) it was 60.5%.

As to `O=[N+]([O-])c1ccc(CN2CCN(c3nccs3)CC2)cc1`, the growth inhibition in test [1] (setting [7]) was 5%; in test [1] (setting [8]), 22%; in test [1] (at 50.0 µM), 76.8% (active); in test [2] (setting [7]), -3%; in test [2] (setting [8]), 11%; in test [2] (at 50.0 µM) it was 51%. Also, the growth inhibition in test [3] (setting [7]) is 1%; in test [3] (setting [8]) it was 61%; in test [3] (at 50.0 µM), 77.8% (active); in test [4] (setting [7]), -1%; in test [4] (setting [8]) it was 29%; in test [4] (at 50.0 µM), 34.5%. Moreover, the growth inhibition in test [5] (setting [7]) was -1%; in test [5] (setting [8]), 38%; in test [5] (at 50.0 µM), 66.6%; in test [6] (setting [7]), 3%; in test [6] (setting [8]), 46%; in test [6] (at 50.0 µM), 66.2%.

As for `Oc1c(Cl)cc(Cl)cc1/C=C1\C=Nc2ccccc21`, the growth inhibition was 1% in test [1] (setting [7]); -5% in test [1] (setting [8]); 2.75% in test [1] (at 50.0 µM); -11% in test [2] (setting [7]); 5% in test [2] (setting [8]); 14.9% in test [2] (at 50.0 µM). The growth inhibition was -7% in test [3] (setting [7]); 5% in test [3] (setting [8]); -14.2% in test [3] (at 50.0 µM); 13% in test [4] (setting [7]); 20% in test [4] (setting [8]); 13.6% in test [4] (at 50.0 µM). Further, the growth inhibition in test [5] (setting [7]) was 3%; in test [5] (setting [8]), 23%; in test [5] (at 50.0 µM) it was 5.2%; in test [6] (setting [7]) it was -3%; in test [6] (setting [8]), -3%; in test [6] (at 50.0 µM), 4.95%.

As to `CC1CCC2(CC1)OCC(C)O2` (stereo not given), the growth inhibition in test [1] (setting [7]) was 4%; in test [1] (setting [8]), 1%; in test [1] (at 50.0 µM), -19.9%; in test [2] (setting [7]) it was 16%; in test [2] (setting [8]), 5%; in test [2] (at 50.0 µM) it was 5.45%. Moreover, the growth inhibition in test [3] (setting [7]) was -2%; in test [3] (setting [8]), -12%; in test [3] (at 50.0 µM), -24.4%; in test [4] (setting [7]), 26%; in test [4] (setting [8]), 15%; in test [4] (at 50.0 µM), 19.8%. Moreover, the growth inhibition is 27% in test [5] (setting [7]); 34% in test [5] (setting [8]); -0.9% in test [5] (at 50.0 µM); 7% in test [6] (setting [7]); 1% in test [6] (setting [8]); -8.8% in test [6] (at 50.0 µM).

As for `OC/C(=C\c1ccccc1Br)c1ccccc1Br`, the growth inhibition was 2% in test [1] (setting [7]); 99% (active) in test [1] (setting [8]); 99% (active) in test [1] (at 50.0 µM); 7% in test [2] (setting [7]); 100% (active) in test [2] (setting [8]); 99.1% (active) in test [2] (at 50.0 µM). For the same compound, the growth inhibition in test [3] (setting [7]) is 6%; in test [3] (setting [8]), 66%; in test [3] (at 50.0 µM) it was 99.2% (active); in test [4] (setting [7]) it was 0%; in test [4] (setting [8]), 100% (active); in test [4] (at 50.0 µM) it was 97.5% (active). For the same compound, the growth inhibition in test [5] (setting [7]) is 10%; in test [5] (setting [8]) it was 99% (active); in test [5] (at 50.0 µM), 99% (active); in test [6] (setting [7]), -10%; in test [6] (setting [8]) it was 99% (active); in test [6] (at 50.0 µM), 99% (active).
